Assay results published in PubChem BioAssay (NCI).
This is part of a sample that, as a whole, favours compounds with a hit. Of some 83,000 tested, about 20% had one in any assay.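 Compound tested at a single concentration for 48 hours in 96-well plates; a percent growth value below 10 was scored as active.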 Values without a mark were called inactive. Calls of active or inactive are those of the source.

How the values were obtained:
Assay in all cases: NCI-60 one-dose screen, 48 h (100 = growth as untreated, 0 = no growth, -100 = all killed)
Details in all cases: 10 µM unless noted
T-47D breast = test system: T-47D breast
MDA-MB-435 melanoma = test system: MDA-MB-435 melanoma
SW-620 colon = test system: SW-620 colon
MCF7 breast = test system: MCF7 breast
HCT-116 colon = test system: HCT-116 colon
HCC-2998 colon = test system: HCC-2998 colon
KM12 colon = test system: KM12 colon
BT-549 breast = test system: BT-549 breast

SMILES	growth (T-47D breast) [%]	growth (MDA-MB-435 melanoma)	growth (SW-620 colon)	growth (MCF7 breast)	growth (HCT-116 colon)	growth (HCC-2998 colon)	growth (KM12 colon)	growth (BT-549 breast) [%]
O=C(/C=C/c1ccccc1)Oc1ccc(/C=C/c2cc(OC(=O)/C=C/c3ccccc3)cc(OC(=O)/C=C/c3ccccc3)c2)cc1	81.9	101%	99.6%	103%	96.3%	104%	103%	–
Nn1c(CN2CCN(c3cc4c(cc3F)c(=O)c(C(=O)O)cn4C3CC3)CC2)n[nH]c1=S	98.3	97.9%	–	93.4%	102%	92.7%	103%	–
O=C(/C=C/c1ccco1)c1cccc(Nc2nc(Nc3ccccc3)nc(Nc3ccccc3)n2)c1	48.6	102%	88%	28.3%	40.4%	68.5%	83.7%	–
CN1C(=O)C2(SCC(C(=O)NCC(=O)OC(C)(C)C)N2C(=O)C2CCCCC2)c2ccccc21 (centres undefined)	82.9	104%	98.7%	97.9%	96.3%	106%	101%	–
CCNc1cc(S(=O)(=O)O)ccc1C	90	107%	104%	98.6%	98.3%	103%	107%	–
CCOC(=O)c1cnc2c(OC)ccc(OC)c2c1Cl	116	104%	107%	108%	108%	117%	101%	–
Cc1cc(SCc2ccc(Cl)cc2Cl)nc(SCc2ccc(Cl)cc2Cl)n1	114	97.2%	101%	92.8%	95.9%	100%	97.4%	–
O=C(Nc1ccc(-n2ccc3c(NC(=O)c4ccccc4)nccc32)cc1)c1ccc(Cl)c(C(F)(F)F)c1	62.3	11.6%	-45.8% (active)	-62.6% (active)	-92.4% (active)	19.7%	-3.15% (active)	–
c1nc(SC2=NCCN2)c2[nH]cnc2n1	21.8	24%	–	14%	37%	32.8%	47.2%	–
CCOC(=O)C1CN(Cc2ccccc2)C(=O)C1=O (centres undefined)	104	98.6%	95%	100%	92.9%	118%	108%	–
CN1CCN(Cn2nc(-c3cc(Cl)cc(Cl)c3Cl)n(/N=C/c3ccc(Cl)cc3)c2=S)CC1	94.9	107%	110%	95.5%	89.4%	103%	107%	–
Oc1ccccc1/C=N/c1ccccn1	95.9	122%	107%	97.7%	103%	-94.1% (active)	113%	–
CCCN1C(=O)CSC1=Nc1ccc2cc3ccc(N=C4SCC(=O)N4CCC)cc3nc2c1	12.1	40.5%	70.3%	16.8%	37%	64.2%	36.7%	–
CN1CCN(Cn2nc(-c3cc(F)c(Cl)cc3Cl)n(/N=C/c3ccc(N(C)C)cc3)c2=S)CC1	93.7	-7.65% (active)	70.5%	112%	82.1%	98%	88.8%	–
O=C1C(SCCO)=C(SCCO)C(=O)N1c1ccc(-c2ccccc2)cc1	24	92.2%	-66.9% (active)	80.5%	13.7%	79.8%	83.4%	–
CC(=S)Nc1ccccc1	100	99.4%	96.8%	95%	104%	105%	106%	–
O=C1OC(=O)C2C3CC(c4ccccc43)C12 (centres undefined)	103	104%	101%	97.7%	89.2%	106%	105%	–
O=C(O)c1cccc(S(=O)(=O)c2ccccc2)c1	–	94.2%	98.5%	90.4%	109%	104%	97.4%	107
CCC1S/C(=N\N=C(/C)c2cc3ccccc3o2)N(c2ccccc2)C1=O (centres undefined)	85.1	107%	–	162%	80.8%	113%	114%	–
CCCCOc1nc2ccc(Cl)cc2cc1/C=C/C(=O)/C=C/c1ccc(Cl)cc1	53.8	2.31% (active)	42.5%	23%	-29.1% (active)	60.4%	51.6%	–
CCCCCCCCCCCC(=O)OCCNC(=O)C[n+]1ccccc1	95.3	–	116%	97.9%	103%	111%	110%	–
COc1ccc(Cn2cc(COc3ccc4c5ccnc(C)c5n(CCCc5ccccc5)c4c3)nn2)cc1	61.8	63.2%	65.5%	47.7%	51.5%	83%	59.7%	–
Cc1cc2nc(-c3c(N)ncc(C#N)c3-c3ccc(Cl)cc3)[nH]c2cc1C	68.8	58%	76.6%	58.5%	34.8%	65.4%	52.9%	–
O=C(O)c1ccccc1C(=O)c1ccc(I)cc1	83.1	107%	97.4%	92.1%	99.9%	102%	106%	–
CC(=O)Nc1ccc([I+]c2ccc([N+](=O)[O-])cc2)cc1	68.1	109%	95.1%	94.8%	81%	106%	104%	–
OC[C@@H](O)C(O[C@@H]1O[C@H](CO)[C@H](O)[C@H](O)[C@H]1O)[C@H](O)[C@@H](O)CO (some centres undefined)	105	95.4%	102%	106%	113%	95.6%	103%	–
COc1ccc(-c2c(C#N)cnc(N)c2-c2nc3cc(C)c(C)cc3[nH]2)cc1	71.7	-5.12% (active)	38.4%	50.9%	20.7%	1.45% (active)	17.2%	–
O=C1COc2ccccc2C(=O)N1CCCCN1CCCCC1	51.3	104%	84.6%	79.6%	57.8%	109%	90.2%	–
O=[N+]([O-])c1cccc2cc(S(=O)(=O)O)ccc12	98.9	110%	99.9%	97.2%	97.6%	100%	108%	–
